Here are results for 40 compounds from PubChem BioAssay (EPA / NIEHS).

The AC50 is the concentration giving half of the maximal activity seen.

SMILES strings stand for the structures. Activity calls are given as the source filed them. How the source made its calls: active means hit-call score of the fitted dose curve at least 0.9, where 1 is the maximum; inactive means score below 0.9.

The target in the test is Transcription factor E2F1 (Homo sapiens) (UniProt Q01094). Nature of the test: ATG_E2F_CIS: Attagene CIS-FACTORIAL HepG2 Assay for human E2F Transcription Factor 1 (AID 2282935). To be noted: HepG2 Attagene cis-reporter, E2F reporter RNA transcripts; actives raise or lower the signal. As to the method: ATG_CIS is a cell-based, multiplexed-readout assay that uses HepG2, a human liver cell line, with measurements taken at 24 hours after chemical dosing in a 24-well plate.ATG_E2F_CIS is one of 52 assay component(s) measured or calculated from the ATG_CIS assay. It is designed to make measurements of mRNA induction, a form of inducible reporter, as detected with fluorescence intensity signals by Reverse transcription polymerase chain reaction (RT-PCR) and Capillary electrophoresis technology.Data from the assay component ATG_E2F_CIS was analyzed into 1 assay endpoint. This assay endpoint, ATG_E2F_CIS, was analyzed with bidirectional fitting relative to DMSO as the negative control and baseline of activity. Using a type of inducible reporter, measures of mRNA for gain or loss-of-signal activity can be used to understand the reporter gene at the transcription factor-level as they relate to the gene E2F1. Furthermore, this assay endpoint can be referred to as a primary readout, because this assay has produced multiple assay endpoints where this one serves a reporter gene function. To generalize the intended target to other relatable targets, this assay endpoint is annotated to the dna binding intended target family, where the subfamily is E2F transcription factor.
Chain of Transcription factor E2F1 (Homo sapiens) (Q01094 whole entry, looked up): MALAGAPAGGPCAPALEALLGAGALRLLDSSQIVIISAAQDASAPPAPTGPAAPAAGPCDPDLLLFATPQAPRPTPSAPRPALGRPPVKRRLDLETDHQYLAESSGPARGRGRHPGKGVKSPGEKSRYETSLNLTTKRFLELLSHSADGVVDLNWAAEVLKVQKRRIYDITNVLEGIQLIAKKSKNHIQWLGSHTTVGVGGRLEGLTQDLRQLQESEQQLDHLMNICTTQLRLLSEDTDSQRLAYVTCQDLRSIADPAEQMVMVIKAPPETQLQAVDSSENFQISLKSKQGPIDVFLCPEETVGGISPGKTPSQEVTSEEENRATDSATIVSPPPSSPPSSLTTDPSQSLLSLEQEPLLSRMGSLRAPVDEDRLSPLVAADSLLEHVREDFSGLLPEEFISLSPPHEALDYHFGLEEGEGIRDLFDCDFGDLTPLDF
Human liver HepG2 cells are transiently transfected with multiple reporter transcription units (MRTUs) in 6-well plates using FuGene 6 reagent (Roche; 3 ml FuGene/1 mg DNA). The MRTU constructs are regulated by a cis-regulating element (promoter). […] A major difference between the CIS and TRANS system is that in CIS activities of endogenous TFs are measured, whereas the TRANS assay evaluates changes in activities of exogenous, chimeric NR-Gal4 proteins. […] At the end of 24 hour incubation, total RNA was isolated using TriZol reagent (Invitrogen). The isolated RNA is then reverse-transcribed using oligo(dT) primer and Mo-MLV reverse transcriptase (Invitrogen) with DNAse I (Ambion) treatment for 30 min. The one-tenth of the produced cDNA was amplified by PCR using Taq DNA polymerase (Invitrogen) and two reporter sequence-specific primers. The PCR products were fluorescently labeled by primer extension with 6-arboxyfluorescein (6-FAM) 5'-labeled reporter sequence-specific primer (2 min at 95 C, 20 s at 68 C and 10 min at 72 C) and these products were digested with 5U of HpaI (New England Biolabs) for 2h at 37 C. The fragments were purified using Qiaquick PCR columns (Qiagen), analyzed on an ABI 3130xL genetic analyzer (Applied Biosystems) with peak positions identified by using a set of X-rhodamine (ROX)-labeled MapMarker1000 molecular weight standards (BioVentures). The raw capillary electrophoresis data was processed using Attagraph software (Attagene).
Consider `Brc1c(Br)c(Br)c(Oc2c(Br)c(Br)c(Br)c(Br)c2Br)c(Br)c1Br`, for which the compound was called inactive.
On the same count and under the same terms, then `Cc1cc(Cl)ccc1OC(C)C(=O)O` (stereo not given), with “inactive”.
Same read-out and setting: then `Nc1ccc(N)cc1`, with “inactive”; and `FC(F)OCC(F)(F)C(F)(F)F`, with “inactive”.
Same read-out and setting: then `CCOC(=O)Cc1ccccc1`, with “inactive”.
Take `Clc1cc(C(Cl)(Cl)Cl)cnc1Cl`: the AC50 was 33.4 µM (active).
On to `O=S(=O)(c1ccc(Cl)cc1)c1cc(Cl)c(Cl)cc1Cl`, for which the compound was classed as inactive.
The same measure, in the same setting: to `O=[N+]([O-])c1ccccc1O` belongs “inactive”; to `c1csc(-c2ccc(-c3cccs3)s2)c1`, “inactive”; to `C[C@@H]1O[C@@H](O[C@H]2C[C@@H](O)[C@]3(CO)[C@H]4[C@H](O)C[C@]5(C)[C@@H](C6=CC(=O)OC6)CC[C@]5(O)[C@@H]4CC[C@]3(O)C2)[C@H](O)[C@H](O)[C@H]1O`, “inactive”.
Still for that read-out and setting: then `CCOc1ccc(N)cc1`, with “inactive”; and `Oc1c(Cl)cc(Cl)cc1Cl`, with “inactive”; and `Oc1ccc(Cc2ccc(O)cc2)cc1`, with “inactive”.
The same measure, in the same setting: to `CCCCOP(=O)(CCCC)OCCCC` belongs “inactive”; to `C=CC(Cl)CCl` (stereo not given), “inactive”.
As for `Oc1c(Br)cc(Br)cc1Br`, the compound was called inactive.
On the same count and under the same terms, then `OC[C@@H](O)[C@H]1O[C@@H]2O[C@H](C(Cl)(Cl)Cl)O[C@@H]2[C@H]1O`, with “inactive”.
Still for that read-out and setting: to `Clc1cnc(Oc2ccc(Oc3ncc(Cl)cc3Cl)cc2)c(Cl)c1` belongs “inactive”; to `O=C(O)C1(c2ccc3c(c2)OC[C@H](Cc2ccc(-c4ccccc4)cc2)[C@H]3O)CCCC1`, “inactive”; to `NC(=O)CCl`, “inactive”.
Still for that read-out and setting: then `CN(C)[C@@H]1C(=O)C(C(N)=O)=C(O)[C@@]2(O)C(=O)C3=C(O)c4c(O)ccc(Cl)c4[C@@](C)(O)[C@H]3C[C@@H]12`, with “inactive”; and `Fc1cccc(Cl)c1CCl`, with “inactive”; and `Cc1cccc(N=Nc2ccc(N(C)C)cc2)c1`, with “inactive”.
For the compound `CCOC(=O)c1ccccc1S(=O)(=O)NC(=O)Nc1nc(Cl)cc(OC)n1`, the result was inactive.
On the same count and under the same terms, to `CCOP(=S)(OCC)OP(=S)(OCC)OCC` belongs “inactive”.
For the compound `O=S(=O)(C(Cl)(Cl)Cl)C(Cl)(Cl)Cl`, the AC50 was 6.13 µM (active).
For `CC(C)(C)c1cc([N+](=O)[O-])cc(C(C)(C)C)c1O`, the outcome was inactive.
On the same count and under the same terms, to `Cc1ccc2nc3sc(=O)sc3nc2c1` belongs “inactive”; to `N#CCCC(Br)(C#N)CBr` (stereo not given), “inactive”.
Same read-out and setting: to `C=C(C)[C@@H]1CC=C(C=O)CC1` belongs “inactive”.
On to `BrCc1ccc(Br)cc1`, for which the outcome was inactive.
On the same count and under the same terms, then `C[CH2][Hg][S]c1ccccc1C(=O)O`, with “inactive”.
Still for that read-out and setting: then `O=[N+]([O-])c1c2ccccc2cc2ccccc12`, with “inactive”; and `NNCCO`, with “inactive”; and `O=C(Cc1ccccc1)OCCc1ccccc1`, with “inactive”.
On to `O=C1C[C@@H]2OCC=C3CN4CC[C@]56c7ccccc7N1[C@H]5[C@H]2[C@H]3C[C@H]46`, for which the outcome was inactive.
On the same count and under the same terms, then `O=C(O)COc1ccc(Cl)cc1`, with “inactive”; and `Oc1cccc(-c2ccccc2)c1`, with “inactive”.
The same measure, in the same setting: then `ClCCN1CCOCC1`, with “inactive”; and `C[C@]12CC[C@@H](O)C[C@@H]1CC[C@@H]1[C@@H]2CC[C@]2(C)C(=O)CC[C@@H]12`, with “inactive”.
